Experimental data as given in PubChem BioAssay (NCI).
The panel holds about 79,000 compounds, 15% with a hit somewhere; the sample as a whole holds those more often. The source made the active and inactive calls. Cut-off read from the data, not from the text of the source: active = growth inhibition above about 70%; inactive = the rest.

What was measured:
[1] = NCI Yeast Anticancer Drug Screen. Data for the wt2 strain (AID 169); details: S. cerevisiae wt2 strain growth inhibition, stronger effect = higher value
Procedure, shortened: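 Growth of compound-treated yeast is measured and expressed as inhibition relative to vehicle-only controls.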

[2] = NCI Yeast Anticancer Drug Screen. Data for the mlh1 strain (AID 171);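 note: 0% = growth of vehicle-treated control cultures of the same strain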; details: S. cerevisiae mlh1 strain growth inhibition, stronger effect = higher value
Procedure, shortened: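 Test agents were incubated with yeast bearing a defined DNA damage repair or cell cycle control alteration; values are growth inhibition normalised to vehicle-treated cultures.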

[3] = NCI Yeast Anticancer Drug Screen. Data for the sgs1 strain (AID 173);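 note: 0% = growth of vehicle-only control cultures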; details: S. cerevisiae sgs1 mutant, stronger effect = higher value
Procedure, shortened: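 Strain with an altered DNA repair or cell cycle pathway exposed to compound. Growth then measured. Value = inhibition versus vehicle control.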

[4] = NCI Yeast Anticancer Drug Screen. Data for the mlh1 rad18 strain (AID 175); details: S. cerevisiae mlh1 rad18 strain growth inhibition, stronger effect = higher value
Procedure, shortened: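 A repair-deficient yeast strain is exposed to test compound, and growth is scored relative to vehicle-treated controls.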

[5] = NCI Yeast Anticancer Drug Screen. Data for the rad18 strain (AID 177); details: S. cerevisiae rad18 mutant growth inhibition, stronger effect = higher value
Procedure, shortened: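 DNA-repair-defective yeast; compound treatment; growth inhibition scored against vehicle.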

[6] = NCI Yeast Anticancer Drug Screen. Data for the rad52 strain (AID 147);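 note: 0% = growth of vehicle-treated control cultures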; details: S. cerevisiae rad52 mutant growth inhibition, stronger effect = higher value
Procedure, shortened: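 Growth of repair-deficient yeast cells was compared between compound-treated and vehicle-treated cultures to give percent inhibition.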

[7] = NCI Yeast Anticancer Drug Screen. Data for the wt1 strain (AID 149);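 note: 0% = growth of vehicle-treated wt1 cultures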; details: S. cerevisiae wt1 strain (SPY 50644) growth inhibition, stronger effect = higher value
Procedure, shortened: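 Each compound is tested on wt1 yeast and the loss of growth versus vehicle gives the inhibition value.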

[8] = NCI Yeast Anticancer Drug Screen. Data for the rad50EPP+ strain (AID 151);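 note: 0% = growth of vehicle-treated control cultures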; details: S. cerevisiae rad50 mutant strain, stronger effect = higher value
Procedure, shortened: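 Measured: growth inhibition of rad50EPP+ yeast. Reference: vehicle-treated controls. Screen uses strains with defined genetic alterations in DNA damage repair or cell cycle control.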

[9] = NCI Yeast Anticancer Drug Screen. Data for the mgt1 strain (AID 153); details: S. cerevisiae mgt1 mutant growth inhibition, stronger effect = higher value
Procedure, shortened: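 Compounds were applied to mgt1 mutant yeast, and growth was then compared against vehicle-treated control cultures to give percent inhibition.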

[10] = NCI Yeast Anticancer Drug Screen. Data for the rad50 strain (AID 155);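 note: 0% = growth of vehicle-only cultures of the same strain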; details: S. cerevisiae rad50 strain growth inhibition, stronger effect = higher value
Procedure, shortened: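 Vehicle-treated cultures provide the reference for the growth inhibition reported for compound-exposed, repair-deficient yeast.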

[11] = NCI Yeast Anticancer Drug Screen. Data for the mec2-1 strain (AID 157); details: S. cerevisiae mec2-1 strain, stronger effect = higher value
Procedure, shortened: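 Compounds were applied to mec2-1 yeast cells. Their growth was then compared with that of vehicle-treated cultures to give growth inhibition.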

[12] = NCI Yeast Anticancer Drug Screen. Data for the rad14 strain (AID 159);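 note: 0% = growth of vehicle-treated control cultures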; details: S. cerevisiae rad14 strain growth inhibition, stronger effect = higher value
Procedure, shortened: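 Inhibition of growth is reported for a repair-deficient yeast mutant following compound treatment, calculated relative to cultures that received vehicle.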

[13] = NCI Yeast Anticancer Drug Screen. Data for the sgs1 mgt1 strain (AID 161);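 note: 0% = growth of cultures given vehicle only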; details: S. cerevisiae sgs1 mgt1 strain, stronger effect = higher value
Procedure, shortened: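 Yeast cells carrying a defined DNA-repair defect were exposed to test compounds. Growth inhibition was measured relative to vehicle-treated controls.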

[14] = NCI Yeast Anticancer Drug Screen. Data for the CLN2oe strain (AID 163);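 note: 0% = growth of vehicle-only control cultures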; details: S. cerevisiae CLN2oe strain, stronger effect = higher value
Procedure, shortened: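 Cells of an engineered yeast line with disturbed cell-cycle regulation are treated with compound. Inhibition of growth is then calculated relative to the vehicle-treated reference.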

[15] = NCI Yeast Anticancer Drug Screen. Data for the cln2 rad14 strain (AID 165);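 note: 0% = growth equal to vehicle treated cultures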; details: S. cerevisiae cln2 rad14 strain, stronger effect = higher value
Procedure, shortened: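 Strain: cln2 rad14 yeast, altered in cell cycle control and DNA damage repair. Read-out: growth inhibition vs vehicle.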

[16] = NCI Yeast Anticancer Drug Screen. Data for the bub3 strain (AID 167); details: S. cerevisiae bub3 mutant strain, stronger effect = higher value
Procedure, shortened: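 Mutant yeast screening strain plus compound; vehicle-treated cultures serve as the 0% inhibition reference.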

[17] = at 5.0 µM (retest, dose inferred, filed as 0.5)
[18] = at 50.0 µM (retest, dose inferred, filed as 5.0)

Measured: growth inhibition

OC1(c2ccccc2)CSC2=Nc3ccccc3C3CCN1N23 (stereo unspecified)
active: [1]; at 100.0 µM 94% | [2]; at 100.0 µM 93% | [3]; at 100.0 µM 94% | [4]; [18] 78% | [4]; at 50.0 µM 80.7% | [5]; at 100.0 µM 92%
inactive: [1]; at 1.2 µM -47% | [1]; at 3.7 µM -39% | [1]; at 11.0 µM -34% | [1]; at 33.0 µM -1% | [2]; at 1.2 µM -81% | [2]; at 3.7 µM -100% | [2]; at 11.0 µM -63% | [2]; at 33.0 µM 58% | [3]; at 1.2 µM -23% | [3]; at 3.7 µM -55% | [3]; at 11.0 µM -42% | [3]; at 33.0 µM 18% | [4]; [17] 23% | [5]; at 1.2 µM -65% | [5]; at 3.7 µM -55% | [5]; at 11.0 µM -70% | [5]; at 33.0 µM -21%

CC(C)/C(Cl)=N\OC(=O)Nc1ccccc1F
active: [10]; [18] 85% | [11]; [18] 86% | [11]; at 50.0 µM 76% | [13]; [18] 82% | [16]; at 3.7 µM 83% | [16]; at 11.0 µM 92% | [16]; at 33.0 µM 93% | [16]; [18] 98% | [16]; at 50.0 µM 82% | [16]; at 100.0 µM 94%
inactive: [6]; at 1.2 µM 4% | [6]; at 3.7 µM 9% | [6]; at 11.0 µM 19% | [6]; at 33.0 µM 35% | [6]; at 100.0 µM 35% | [7]; at 1.2 µM 1% | [7]; at 3.7 µM 4% | [7]; at 11.0 µM 9% | [7]; at 33.0 µM 17% | [7]; at 100.0 µM 18% | [8]; at 1.2 µM 18% | [8]; at 3.7 µM 28% | [8]; at 11.0 µM 46% | [8]; at 33.0 µM 59% | [8]; at 100.0 µM 46% | [9]; at 1.2 µM 0% | [9]; at 3.7 µM 6% | [9]; at 11.0 µM 21% | [9]; at 33.0 µM 23% | [9]; at 100.0 µM 21% | [10]; at 1.2 µM 9% | [10]; at 3.7 µM 17% | [10]; [17] 2% | [10]; at 11.0 µM 21% | [10]; at 33.0 µM 43% | [10]; at 50.0 µM -7.75% | [10]; at 100.0 µM 40% | [11]; at 1.2 µM 11% | [11]; at 3.7 µM 17% | [11]; [17] -1% | [11]; at 11.0 µM 23% | [11]; at 33.0 µM 31% | [11]; at 100.0 µM 31% | [12]; at 1.2 µM 6% | [12]; at 3.7 µM 14% | [12]; at 11.0 µM 9% | [12]; at 33.0 µM 23% | [12]; at 100.0 µM 26% | [13]; [17] -38% | [13]; at 50.0 µM 62.5% | [14]; at 1.2 µM 15% | [14]; at 3.7 µM 14% | [14]; at 11.0 µM 19% | [14]; at 33.0 µM 19% | [14]; at 100.0 µM 23% | [15]; [17] 23% | [15]; [18] 37% | [15]; at 50.0 µM 35.1% | [16]; at 1.2 µM 55% | [16]; [17] 49% | [1]; at 1.2 µM 0% | [1]; at 3.7 µM 5% | [1]; at 11.0 µM 15% | [1]; at 33.0 µM 41% | [1]; at 100.0 µM 29% | [2]; at 1.2 µM 3% | [2]; at 3.7 µM 5% | [2]; at 11.0 µM 14% | [2]; at 33.0 µM 22% | [2]; at 100.0 µM 20% | [3]; at 1.2 µM 6% | [3]; at 3.7 µM 13% | [3]; at 11.0 µM 34% | [3]; at 33.0 µM 60% | [3]; at 100.0 µM 49% | [4]; [17] -15% | [4]; [18] 66% | [4]; at 50.0 µM 58.9% | [5]; at 1.2 µM -6% | [5]; at 3.7 µM 3% | [5]; at 11.0 µM 17% | [5]; at 33.0 µM 43% | [5]; at 100.0 µM 41%
